High-throughput results: PubChem, National Center for Advancing Translational Sciences (NCATS)
Hits are enriched below; roughly 5.7% of the tested compounds scored in any of these assays.
PI5P4K alpha inh = qHTS for Inhibitors of phosphatidylinositol 5-phosphate 4-kinase (PI5P4K). AID 652105, 2013. Phosphatidylinositol 5-phosphate 4-kinase type-2 alpha (Homo sapiens), P48426. max response, %. 1.2% of 330,000 active. PI5P4Kalpha enzyme, ADP-Glo luminescence, 60 min; stronger effect = lower value; active means max response of -50% or lower; inconclusive means between -30% and -50%; inactive means -30% or higher; further: value at the top dose of about 77 µM
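Controls without substrate or without enzyme flank wells where PI5P4Kalpha converts substrate using 5 microM ATP (final). Incubation lasts 60 minutes at room temperature; ADP formed is read by ADP-Glo luminescence.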
BAZ2B block = qHTS Assay for Inhibitors of BAZ2B | Bromodomain adjacent to zinc finger domain protein 2B (Homo sapiens), Q9UIF8 | AlphaScreen BAZ2B-H3K14Ac peptide displacement | Potency, µM (highest dose often 114 µM), most hits filed as inhibitors | 4.4% of 360,000 active; further: nearly all actives have a fitted effect of over 60% in size
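Inhibition is scored as reduced AlphaScreen emission. The BAZ2B/b-H3(5-23)K14Ac complex (50 nM each) in PBS pH 7.4, 0.01% Tween-20 meets compound (up to 110 uM) for 30 min at RT before bead addition.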
HP1b chromo inh = HTS for Inhibitors of HP1-beta Chromodomain Interactions with Methylated Histone Tails; AlphaScreen HP1-beta / biotin-H3K9me3 peptide binding; Potency, µM (doses to about 114 µM), hits mostly inhibitors; 0.56% of 390,000 active; further: nearly all actives have a fitted effect of over 70% in size
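HP1-beta protein (50 nM final) preincubated 30 min at room temperature with biotinylated H3(1-18)K9me3 peptide (50 nM) in PBS pH 7.4, 0.01% Tween-20, then compound added for 30 min. AlphaScreen streptavidin donor/nickel chelate acceptor beads (10 ug/mL final), 30 min dark, luminescence read.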
L3MBTL1 inh = qHTS Assay for the Inhibitors of L3MBTL1; Lethal(3)malignant brain tumor-like protein 1 (Homo sapiens), Q9Y468; AlphaScreen L3MBTL1–H3K9me1 peptide binding; Potency, µM (titrated, usually from 57.1 µM), usual class: inhibitors; 0.66% of 230,000 active; AID 485360, 2010; further: nearly all actives have a fitted effect of over 60% in size
Target sequence (Q9Y468 whole entry, looked up): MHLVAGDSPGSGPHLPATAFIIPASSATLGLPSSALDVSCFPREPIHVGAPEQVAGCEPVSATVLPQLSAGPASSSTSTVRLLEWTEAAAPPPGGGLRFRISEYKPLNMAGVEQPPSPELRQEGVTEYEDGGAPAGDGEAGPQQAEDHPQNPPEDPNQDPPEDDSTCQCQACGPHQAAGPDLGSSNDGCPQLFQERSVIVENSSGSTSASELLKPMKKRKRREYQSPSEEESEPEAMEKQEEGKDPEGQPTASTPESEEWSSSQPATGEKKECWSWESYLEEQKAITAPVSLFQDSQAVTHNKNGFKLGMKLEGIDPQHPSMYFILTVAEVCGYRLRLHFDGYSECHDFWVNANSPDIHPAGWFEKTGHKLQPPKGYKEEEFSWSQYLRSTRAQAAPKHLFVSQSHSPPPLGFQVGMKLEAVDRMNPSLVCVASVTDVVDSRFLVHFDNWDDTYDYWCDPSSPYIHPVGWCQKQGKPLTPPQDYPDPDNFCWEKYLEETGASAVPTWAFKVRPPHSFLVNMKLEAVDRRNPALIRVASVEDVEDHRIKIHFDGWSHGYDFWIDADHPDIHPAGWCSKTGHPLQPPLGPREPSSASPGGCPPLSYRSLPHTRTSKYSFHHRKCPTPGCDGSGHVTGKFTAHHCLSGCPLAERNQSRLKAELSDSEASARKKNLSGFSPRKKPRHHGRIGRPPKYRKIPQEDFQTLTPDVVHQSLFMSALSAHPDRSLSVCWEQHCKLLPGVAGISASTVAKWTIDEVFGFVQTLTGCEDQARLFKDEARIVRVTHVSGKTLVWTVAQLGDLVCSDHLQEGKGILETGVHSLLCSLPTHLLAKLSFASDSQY
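First, the protein-peptide complex forms for 30 min at room temperature (L3MBTL1 50 nM, biotinylated H3K9me1 peptide 75 nM). Next, compounds are pin-transferred and incubated 30 min. Finally, AlphaScreen beads are added and read after 30 min.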
JMJD2E inh = qHTS Assay for Inhibitors of Human Jumonji Domain Containing 2E (JMJD2E); Lysine-specific demethylase 4E (Homo sapiens), B2RXH2; JMJD2E catalytic domain, FDH-coupled NADH fluorescence (FDH is formaldehyde dehydrogenase); Potency, µM (doses to about 57.1 µM), actives largely listed as inhibitors; 1.6% of 230,000 active; AID 2147, 2009; active means well fitted inhibition curve with a large enough effect, not every such curve was filed as active; inconclusive means small, poorly fitted or top-dose-only effect, or another doubt; inactive means no such curve, though single readings can be large or run the other way; further: nearly all actives have a fitted effect of over 50% in size
JMJD2A Tudor inh = qHTS Assay for Inhibitors of JMJD2A-Tudor Domain. Lysine-specific demethylase 4A (Homo sapiens), O75164. AlphaScreen JMJD2A-Tudor / H3K4me3 peptide binding. Potency, µM (top dose mostly 114 µM), actives largely listed as inhibitors. 4.4% of 390,000 active; further: nearly all actives have a fitted effect of over 50% in size
Numbers stand for hits; . = inactive; ? = inconclusive; / = no result given; [ ] = remark or other dose. Unless noted, the call rests on the fitted dose curve; in most records, active means well fitted inhibition curve with a large enough effect; inconclusive means small, poorly fitted or top-dose-only effect; inactive means no such curve, though single readings can be large or run the other way.

SMILES | PI5P4K alpha inh | BAZ2B block | HP1b chromo inh | L3MBTL1 inh | JMJD2E inh | JMJD2A Tudor inh
Cc1cn(C2CCCCO2)c(=O)nc1NO (stereo unspecified) | . | / | . | / | / | 89µM
CCOC(=O)C1CCN(C(=O)CCc2nnc3ccc(N4CCC(C)CC4)nn23)CC1 | . | . | ? | / | / | ?
CCOc1ncccc1C(=O)N1CCN(c2cc(Cl)ccc2C)CC1 | . | . | . | / | . | 50.1µM
O=C(NCC(c1cccnc1)N1CCc2ccccc21)c1cccc(F)c1 (stereo unspecified) | / | . | . | / | / | .
Cc1c(C)n(Cc2ccc(F)cc2)c2ccc(C(=O)NCc3ccco3)cc12 | / | . | . | / | / | ?
COC(=O)C1=C(C)N(Cc2ccccc2)C(=NCCCCO)N[C@H]1c1ccccc1 | . | ? | . | . | / | ?
O=C(O)c1cnccn1 | . | 44.7µM | ? | . | ? | 25.1µM
O=C(NCc1ccc(F)cc1)c1ccc(N2CCc3ccccc32)c([N+](=O)[O-])c1 | . | 7.08µM | 50.1µM | ? | . | 17.8µM
C=C(C)C(=O)Nc1cccc(C2=NOC3(C2)C[C@H](C(N)=O)N(C(=O)CC)C3)c1 (stereo partly specified) | . | 3.5µM | 10µM | / | . | 7.9µM
CCCCC(=O)Nc1nnc(SCc2cc(=O)n3cc(C)ccc3n2)s1 | / | . | . | / | / | .
CCn1c(SCC(=O)c2ccc(O)c(O)c2)nnc1-c1ccc(C)cc1 | ? | ? | . | ? | 25.1µM | 28.2µM
Cc1sc2ncn(CC(=O)N3CCN(c4ccccc4)CC3)c(=O)c2c1S(=O)(=O)N1CCN(c2ncccn2)CC1 | / | . | . | / | / | .
CN(C)c1cc[n+](CC(=O)Nc2ccc(OC(F)F)cc2)cc1 | . | 50.1µM | . | . | . | ?
Cc1cccc(C(=O)Nc2ccccc2OCc2cc(=O)n3c(C)csc3n2)c1 | / | . | . | / | / | .
CCOC(=O)CN1C(=O)C(O)=C(C(C)=O)C1c1ccc([N+](=O)[O-])cc1 (stereo unspecified) | . | ? | . | / | . | .
O=C(CNC(=O)c1ccccc1Cl)OC(C(=O)Nc1cc(C(F)(F)F)ccc1Cl)c1ccccc1 (stereo unspecified) | / | / | / | / | / | .
CCN(CC)CCOC(=O)C(Cc1cccc2ccccc12)CC1CCCO1 (stereo unspecified) | . | 50.1µM | ? | / | 22.4µM | 20µM
O=C(NCc1ccc(F)cc1)C(=O)NCC(c1ccc2c(c1)OCO2)N1CCOCC1 (stereo unspecified) | / | . | . | / | / | .
COc1ccccc1N1CCN(CC(O)COc2ccc(C)c(C)c2)CC1 (stereo unspecified) | . | ? | . | / | / | ?
COc1ccc(OC)c(CCNc2ncnc3onc(-c4ccc(Cl)cc4)c23)c1 | / | . | . | / | / | .
CC[N+](CC)(CC)CCOc1ccc(/C=C\c2ccccc2)cc1 | / | / | / | / | 25µM | /
O=[N+]([O-])c1cccc(Cn2cnc3c(=S)nc[nH]c32)c1 | . | / | . | / | / | .
Cc1ccc(CSc2cc(C)[nH]c(=O)n2)cc1 | ? | 50µM | . | / | / | .
O=[N+]([O-])C(=C1Nc2ccccc2N1)/C(Cl)=C(/Cl)Br | ? | ? | ? | . | ? | 18µM
NC(=O)NC(=O)CC1S/C(=N/N=C/c2ccccc2)NC1=O (stereo unspecified) | . | . | . | . | . | .
SMILES | PI5P4K alpha inh | BAZ2B block | HP1b chromo inh | L3MBTL1 inh | JMJD2E inh | JMJD2A Tudor inh
O=C(NCc1cccc(F)c1)c1ccc(N2C(=O)Cn3c(cc4sccc43)C2=O)cc1 | . | . | . | . | ? | 79µM
CCOc1ccc(C(=O)N2CCCCC2CCN2CCOCC2)cc1 (stereo unspecified) | / | . | . | / | / | .
Cc1oc2c(O)c(O)ccc2c(=O)c1-c1ccc(Cl)cc1 | . | ? | . | . | / | .
COc1cc(OC)cc(C(=O)Oc2c(Sc3ccccc3)c(C)nn2C(C)(C)C)c1 | / | . | . | / | / | .
CCOC(=O)C(=O)NCC(c1ccco1)S(=O)(=O)c1cccs1 (stereo unspecified) | . | . | . | . | / | 11µM
CCOc1ncccc1C(=O)Nc1cc(S(=O)(=O)N2CCCCCC2)ccc1OC | . | . | . | . | / | .
O=C(NNS(=O)(=O)c1ccccc1)c1sccc1-n1cccc1 | . | ? | . | . | . | .
CCOC(=O)CCCNC(=O)CSc1nc2ccc(OCC)cc2[nH]1 | . | . | . | . | . | .
O=C(COc1ccccc1)N/N=C/c1ccc([N+](=O)[O-])o1 | -55 | . | . | . | . | .
COc1ccc(-c2nc3c(c(SCC(=O)Nc4cc(C)cc(C)c4)n2)Cc2c(CO)cnc(C)c2O3)cc1 | / | . | . | / | / | .
Nc1c(C=C2C=CC(=O)C=C2)c(=O)nc2sc(CC(=O)N3CCOCC3)nn12 | . | ? | . | / | / | .
Oc1cccc(C(Nc2nccs2)c2ccc3cccnc3c2O)c1 (stereo unspecified) | . | 28µM | ? | ? | ? | 32µM
O=C1CSC(=S)N1/N=C/C=C/c1ccccc1 | -63 | ? | ? | . | . | ?
Cc1cc2nnc(SC(C)C#N)n2c2ccccc12 (stereo unspecified) | . | . | . | . | . | 10µM
CC(NC(=O)c1cc(-c2ccc(Cl)cc2)on1)c1ccccc1 (stereo unspecified) | / | . | . | / | / | .
CC(Sc1nncs1)C(=O)Nc1ccc(S(=O)(=O)Nc2ncccn2)cc1 (stereo unspecified) | . | / | . | . | / | .
C=CCn1c(-c2cccnc2)n[nH]c1=S | . | . | . | . | . | 20µM
CC1(C)CC(=O)c2cc(-c3nc(-c4ccc(F)cc4)cs3)c(=O)[nH]c2C1 | / | 71µM | . | / | / | ?
COc1ccc(/C=N/N2CCN(Cc3ccccc3)CC2)cc1 | . | ? | ? | . | / | ?
CN1CCN(c2ccccc2NC(=O)c2ccc(N3CCCCC3)c([N+](=O)[O-])c2)CC1 | . | 39.8µM | ? | ? | . | 50.1µM
CCOC(=O)c1c(-c2ccc(C)cc2)csc1NC(=O)c1cc2ccccc2oc1=O | . | 40µM | . | . | . | .
Cc1ccc(C)c(-n2c(Cc3cccs3)n[nH]c2=S)c1 | . | . | . | . | . | 10µM
CC1=CC(=O)C=C(C)C1=NOC(=O)/C=C\c1ccccc1 | . | . | . | . | . | .
CCn1c(C)c2c([n+]1CC)CC(C)(C)CC2=O | / | . | . | / | . | 32µM
Cc1c(C)n(Cc2ccc(F)cc2)c2ccc(C(=O)NCCN3CCOCC3)cc12 | . | 50µM | . | / | / | ?
Cc1ccc(C(=O)N/N=C/c2cn(Cc3ccccc3)c3ccccc23)cn1 | . | . | . | ? | ? | ?
